Sampled rows, rich in hits. Any-hit rate of the full collection: about 3.5%.
MITF inh – MITF inhibitors, primary screen, biochemical, AlphaScreen, human | Microphthalmia-associated transcription factor (Homo sapiens), O75030 | AlphaScreen MITF homodimerization, bead proximity signal | 650,000 compounds, 0.91% hits | inhibition, % at 2.6 µM; in the data active = inhibition above about 50%;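 note: 0% = vehicle wells with protein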
TEAD-YAP inh – TEAD-YAP interaction inhibition, primary screen, TEAD-YAP interaction inhibitor project, luminescence, HEK-TIYL cells | AID 1259422, 2018 | TEAD-Gal4/YAP UAS-luciferase luminescence | 640,000 compounds, 1.4% hits | inhibition, % at 9.12 µM; in the data active = inhibition above about 32%;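 note: 0% = median of test compound wells and 100% = reference inhibitor wells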
GPR151 ag – activators of human GPR151, primary screen, cell-based, PathHunter beta-arrestin, luminescence; G-protein coupled receptor 151 (Homo sapiens), Q8TDV0; PathHunter beta-arrestin GPR151 cells; activation, % at 11.2 µM; 650,000 compounds, 1% hits; in the data active = activation above about 4.9%;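 note: 0% = median of compound wells and 100% = cells with positive control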
Target sequence (Q8TDV0 whole entry, looked up): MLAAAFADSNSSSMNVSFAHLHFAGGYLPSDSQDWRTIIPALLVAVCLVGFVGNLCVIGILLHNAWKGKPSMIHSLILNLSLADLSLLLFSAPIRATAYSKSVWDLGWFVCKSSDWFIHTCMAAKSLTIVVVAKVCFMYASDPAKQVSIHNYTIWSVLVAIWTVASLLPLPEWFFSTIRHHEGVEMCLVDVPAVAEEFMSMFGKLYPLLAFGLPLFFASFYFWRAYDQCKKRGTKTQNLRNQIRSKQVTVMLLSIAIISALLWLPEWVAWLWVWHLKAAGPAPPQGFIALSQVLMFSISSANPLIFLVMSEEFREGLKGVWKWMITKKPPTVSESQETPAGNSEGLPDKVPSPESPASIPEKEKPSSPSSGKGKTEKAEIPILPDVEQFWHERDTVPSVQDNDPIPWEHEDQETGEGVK
FBW7 activator – FBW7 E3 ligase activators, primary screen, biochemical, AlphaScreen, human. F-box/WD repeat-containing protein 7 (Homo sapiens), Q969H0. AlphaScreen FBW7–phospho-cyclin E peptide binding, activator screen. normalized activity (activation), % at 26.1 µM. 650,000 compounds, 0.13% hits; in the data active = normalized activity above about 1.9%;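 note: purified mutant Fbw7 with reduced substrate affinity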
MITF confirm – MITF inhibitors, retest of hits, confirmation, biochemical, AlphaScreen, triplicate; shares compounds with MITF inh; 4,700 compounds, 16% hits; inhibition, % at 2.6 µM; AlphaScreen MITF homodimerization, biotin/His-MITF beads; AID 1259372, 2018;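 active = inhibition above a cutoff derived from the DMSO control wells, cut at about 28% in these data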;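 note: 0% = MITF dimer wells with DMSO only; inhibitors lower the bead chemiluminescence by keeping MITF from dimerizing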
AS interf ctr – AlphaScreen optical interference compounds, counter-screen for MITF inhibitor project, biochemical, triplicate; shares compounds with MITF inh; LysRS AlphaScreen counterscreen, signal interference; inhibition, % at 2.6 µM; 4,700 compounds, 7.6% hits;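 active = inhibition above a cutoff derived from the DMSO control wells, cut at about 30% in these data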
Numbers without * were called inactive; x = no result shown.

SMILES	MITF inh	TEAD-YAP inh	GPR151 ag	FBW7 activator	MITF confirm	AS interf ctr
O=C(CN1CCN(CC(=O)c2ccco2)CC1)NCc1ccccc1Cl	65.6*	-11.5	-0.1	-0.2	9.2	18.4
CCc1n[nH]c(=S)n1N=C1CCC(C)CC1 (stereo not given)	59.4*	2.5	0.5	0.3	-0.7	-2.1
N#Cc1ccc(Nc2ncc(Cl)c(Nc3ccccc3C(N)=O)n2)cc1	13.6	26.5	-0.5	0.1	x	x
CC(=O)c1cccc(S(=O)(=O)NCc2ccco2)c1	7.4	-21.8	0.2	0.0	x	x
CCOc1ccc(C(=O)NC(=S)Nc2ccc(S(N)(=O)=O)cc2)cc1	52.6*	10.2	-0.8	0.8	-9.9	-6.8
O=C(OCc1ccc([N+](=O)[O-])cc1)c1cc[n+]([O-])cc1	6.2	9.4	1.3	0.0	x	x
CCN(CC)CCCNc1c2c(c(C#N)c3nc4ccccc4n13)CCC2	-2.7	0.4	1.5	-0.2	x	x
CC1CCCC(N2CCN(C(=O)c3ccncc3)CC2)C1 (stereo not given)	53.1*	-5.0	1.7	-0.1	-6.0	-5.2
Cc1ccc(C2=NNC(c3ccncc3)S2)cc1 (stereo not given)	8.5	-11.5	-0.6	-0.3	x	x
CC(=O)N(C)c1ccc(OCC(O)CN2CCN(C)CC2)cc1 (stereo not given)	59.8*	-2.9	-1.7	-0.1	13.5	18.2
O=[N+]([O-])c1ccc(N2CCN(Cc3cccnc3)CC2)cc1	58.6*	2.5	-0.5	-0.1	-0.4	-1.6
COc1ccccc1N1CCN(C2CCN(C(=O)c3cccc4ccccc34)CC2)CC1	75.0*	9.3	0.1	0.1	-0.8	4.5
Cc1cc(OCCN2CCN(Cc3ccccc3)CC2)ccc1[N+](=O)[O-]	81.8*	-2.1	-0.7	0.1	0.0	-2.0
c1nc(Nc2ccc(N3CCOCC3)cc2)c2[nH]c(NCCN3CCOCC3)nc2n1	15.5	7.2	-1.7	-0.2	x	x
N#Cc1c(-c2ccc(Br)cc2)cc(C2CC2)nc1SCC(=O)c1ccccc1	66.4*	-3.7	-0.4	-0.2	-7.1	15.7
O=C(c1cccs1)N1CCC(N2CCCCCC2)CC1	55.5*	9.3	-2.0	0.6	-7.0	-6.6
CC(C)(C)NC(=O)C(=O)NNC(=O)c1ccc([N+](=O)[O-])cc1[N+](=O)[O-]	65.9*	-11.0	-2.0	0.9	-21.8	1.3
Cc1ccc(/C=C/C(=O)NCc2ccco2)o1	64.5*	-10.0	-1.2	-0.1	65.6*	39.1*
COc1ccc(OC)c(CN2CCN(c3ccccc3OC)CC2)c1	22.8	3.0	-1.2	0.8	x	x
Cc1ccc(/C=N/NC(=O)CCN2CCN(C)CC2)cc1	54.1*	1.0	-0.1	-0.3	6.7	-0.1
CCC(=O)N1CCN(c2ccc(NC(=O)c3cccc(OCC(C)C)c3)cc2)CC1	-10.4	-2.6	2.5	0.0	x	x
CC(=O)C(Cc1ccccc1)NC(=O)CN1CCN(C/C=C/c2ccccc2)CC1 (stereo not given)	62.1*	3.6	-1.2	0.1	14.1	14.4
Cc1ccccc1OCC(=O)Nc1ccc([N+](=O)[O-])cc1Cl	54.0*	5.0	1.0	0.3	-12.2	-3.7
O=C(NNC(=O)c1cccc(Cl)c1Cl)c1ccncc1	2.8	-1.1	3.2	0.0	x	x
c1ccc(CSC2=NCCS2)cc1	-2.2	-19.4	0.3	0.0	x	x
CCOC(=O)CC(=O)CSc1nc2c(cc1C#N)CN(C)CC2	52.7*	-8.4	-0.6	-0.3	23.3	4.6
CCOc1ccc(OCCCNCCOC)cc1	56.9*	0.0	-0.2	0.2	4.9	11.4
COc1ccccc1N1CCN(Cc2ccc(OC)c(OC)c2OC)CC1	27.6	3.7	0.2	-0.1	x	x
CCOc1ccc(/C=C/C(=O)Nc2ccc(N3CCOCC3)cc2)cc1	87.2*	13.3	0.0	0.0	6.8	13.9
CCOC(=O)CN1C(=O)C(O)(CC(=O)c2ccc(N(C)C)cc2)c2ccccc21 (stereo not given)	-13.0	-2.2	0.7	0.0	x	x
